This is an account of results in article PMC7819943, “Rice protein-binding microarrays: a tool to detect cis-acting elements near promoter regions in rice”.

Whole data set: some 68,000 sequences, median “fluorescence intensity (a.u.)” near 9,100, cut for the highest 2% near 16,000. The sample as a whole holds a higher share of the highest values than the screen did.

Sequence of OsWRKY34 (Q0JBA9 entry or part of it): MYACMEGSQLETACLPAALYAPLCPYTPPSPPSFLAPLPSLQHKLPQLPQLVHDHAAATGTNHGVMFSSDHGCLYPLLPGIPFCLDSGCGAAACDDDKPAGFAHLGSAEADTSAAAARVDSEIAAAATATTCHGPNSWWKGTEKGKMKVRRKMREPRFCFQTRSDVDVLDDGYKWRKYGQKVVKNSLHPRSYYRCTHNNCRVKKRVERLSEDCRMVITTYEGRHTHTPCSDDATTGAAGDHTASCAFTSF

The assay deals with OsWRKY34 (Oryza sativa, UniProt Q0JBA9 1-250). In words: protein-binding microarray (RPBM); PBS, 2% BSA, 51.3 ng/ul salmon testes DNA, 50 uM zinc acetate, 200 nM TF, 25 C, 1 h; high values mean tight binding. The conditions noted are these: protein: recombinant; tags: N-terminal polyhistidine and DsRed monomer fusion (pET32a); label: CyDye5-dUTP incorporated in the synthesized complementary strand; 3' TTTTT single-stranded linker to array surface; dsDNA, one strand shown. The method in brief:
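Polyhistidine-tagged DsRed fusions of transcription factors, joined at the N-terminus, were expressed in E. coli BL21-CodonPlus and isolated on Ni–NTA. They were incubated at 200 nM for 1 h at 25 °C on a custom Agilent array, double-stranded and BSA-blocked, in PBS with 2% BSA, salmon testes DNA and 50 µM zinc acetate. The binding signal is per-feature fluorescence intensity (arbitrary units) read on an Axon 4000B scanner after washing.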
For “CCTGGTTGGTTTGGCTCGCACGTGGCGCGTCGTCCTACGCCGGAGTCACCTAGTGCAG”, the binding signal is 9870 fluorescence intensity (a.u.). The result for “GGTTATTATATCTACAAAATTCTTGCACACCTCAGCAATGCGGAGTCACCTAGTGCAG” reads 8090 fluorescence intensity (a.u.); that for “AGATGACGCCATTGACTTTTTCTCACATGTTTGACCATTCCGGAGTCACCTAGTGCAG”, 15800 fluorescence intensity (a.u.). The result for “TTGTGTGTGCGTTTGTGATTGCGTCGGTCGGTTTCAGTTCCGGAGTCACCTAGTGCAG” reads 17500 fluorescence intensity (a.u.); that for “AGAAGGAGGAGGAGGAGGAGGAGGAGGAGGGGAGGAGAGCCGGAGTCACCTAGTGCAG”, 10400 fluorescence intensity (a.u.). The result for “CTCGCCTCGCCGCCTTTTCTTCGCCATCTTTTTCGATTTCCGGAGTCACCTAGTGCAG” reads 18800 fluorescence intensity (a.u.); that for “CCCGACCAAACACTACGAACTCTTCTACCTTCTTTGTTTCCGGAGTCACCTAGTGCAG”, 12600 fluorescence intensity (a.u.). Take “CGTCGATCTCTATCTCTCTCTCTCGCTTGTTCTTCTTCACCGGAGTCACCTAGTGCAG”: the binding signal was 15200 fluorescence intensity (a.u.). For the sequence “CTAATTGTTTTTTTAAATAGTGTTTTGTTTTATTGAAAACCGGAGTCACCTAGTGCAG”, the binding signal is 9040 fluorescence intensity (a.u.). The result for “GCTTGCTCCAGGTGACCCAACTTTTCCATTTCCATGCATTCGGAGTCACCTAGTGCAG” reads 11300 fluorescence intensity (a.u.); that for “TGCTGTCGTATACTAGAAGCTGATGCTTTTCTTGCTTAGTCGGAGTCACCTAGTGCAG”, 8940 fluorescence intensity (a.u.).

For the sequence “GTTTGTCAAAAAGTCAACGGCGTCATATATTATACGGAGGCGGAGTCACCTAGTGCAG”, the binding signal is 18800 fluorescence intensity (a.u.). Consider “CATCGCCTCCGCTTCTGCTTTTTTTTTTCTTTTTTCTCGTCGGAGTCACCTAGTGCAG”, for which the binding signal was 10200 fluorescence intensity (a.u.). The result for “TCCGTTTTTGTGGTTTTCGATGGATTCCGTCGTCGCCGACCGGAGTCACCTAGTGCAG” reads 9660 fluorescence intensity (a.u.); that for “GGGGCTAGGGTTTGGGTGGGATCTCAGCCGTCGGATCTGACGGAGTCACCTAGTGCAG”, 17000 fluorescence intensity (a.u.). The result for “GTCTCGGTCTTTTCGATCTCGGTCTTTTCGGTTCGGTCTTCGGAGTCACCTAGTGCAG” reads 9340 fluorescence intensity (a.u.); that for “CTTGGAGGTGGTTCAGGTGGAGGCGGCGGTCTCGGAGGTGCGGAGTCACCTAGTGCAG”, 9240 fluorescence intensity (a.u.); that for “CCAACTCCGAACGCCTCTTCTTCTCCTCACCGCCGCCGAACGGAGTCACCTAGTGCAG”, 9650 fluorescence intensity (a.u.). The result for “CAGGTAATGGATTGATTGCAGGGTTGGGATTTGACCAGGTCGGAGTCACCTAGTGCAG” reads 11300 fluorescence intensity (a.u.). With “GGGGAAATTTTCACGAGGGAGAGGGAGGGGAGGGATATTTCGGAGTCACCTAGTGCAG”, the binding signal is 23200 fluorescence intensity (a.u.). “GCGGTGGAGGGCCGGCGGAGAGGGGAGCAGCGGTGGAGGGCGGAGTCACCTAGTGCAG”: the binding signal was 11000 fluorescence intensity (a.u.). The result for “TCTTTATTTACCTTTTTTTGAGTCGGACTTCTTTTTCTTTCGGAGTCACCTAGTGCAG” reads 8240 fluorescence intensity (a.u.); that for “AATGTTCAAAATTGTGCAATCAAGGTCTTACGGCAGTATACGGAGTCACCTAGTGCAG”, 8120 fluorescence intensity (a.u.). The result for “CCTACCCCTACCGCTCCTGCCTGCTTCGCCCGCCGCCGCCCGGAGTCACCTAGTGCAG” reads 8340 fluorescence intensity (a.u.). The result for “TTGGGGTCGAGATATCCGGTTTTGTGGTTTAGGGTCATGTCGGAGTCACCTAGTGCAG” reads 9090 fluorescence intensity (a.u.); that for “TAAGACGTTTTGACTTTTTTTTTTCCTATTTAAACCTTTTCGGAGTCACCTAGTGCAG”, 13500 fluorescence intensity (a.u.); that for “GCTTGGTCTATAAGTTGCTGCTCTGCCCTGCTCGGCCTCACGGAGTCACCTAGTGCAG”, 12000 fluorescence intensity (a.u.).

“ACTCTCTCCGTCCTTAAATATTTGACGCCGTTGACTTTTTCGGAGTCACCTAGTGCAG”: the binding signal was 30600 fluorescence intensity (a.u.). On to “TTTCCGTACTAAATTTTGTTCATTCGTTTTATTTATTTTTCGGAGTCACCTAGTGCAG”, for which the binding signal was 17100 fluorescence intensity (a.u.). As to “CATATCCGTTTTTGCTCGGGTGGGCTGGGTTAGGGACTCACGGAGTCACCTAGTGCAG”, the binding signal was 19000 fluorescence intensity (a.u.). The result for “CTAGTCCTTCGTTTGAGTCCTTATATAACATTGATAGTACCGGAGTCACCTAGTGCAG” reads 8500 fluorescence intensity (a.u.); that for “CTTTTTGTTTTGGCCTTGACGTCGTGTTCACCGCCTCTACCGGAGTCACCTAGTGCAG”, 11800 fluorescence intensity (a.u.); that for “TGTTATTATTGCCGTTGTCTTTATTTTTCTTTTTTGAAAACGGAGTCACCTAGTGCAG”, 9580 fluorescence intensity (a.u.). Turning to “GGGAAATTGGGTAATTAATTAATTATGTGAAAGGGGTGGGCGGAGTCACCTAGTGCAG”, the binding signal was 12800 fluorescence intensity (a.u.). Regarding “CTTCTATTTTCTTTCTGCTCTTCTCTTCTCTTGTCTACTTCGGAGTCACCTAGTGCAG”, the binding signal was 10300 fluorescence intensity (a.u.). The result for “GGTTTGTTCGTGTCTTTTGTGGTGATTGCATTTGATTGGGCGGAGTCACCTAGTGCAG” reads 9920 fluorescence intensity (a.u.); that for “ACTATTACTTCTATTTTCTAGTATTTTTTTTTGTTTCTCTCGGAGTCACCTAGTGCAG”, 13500 fluorescence intensity (a.u.). The result for “TTCACCCTCACTTTATTCATCTATAGTAGTTTCATCAGTTCGGAGTCACCTAGTGCAG” reads 8060 fluorescence intensity (a.u.); that for “AGGATTTTTTTTTTGTCAACGTATTTCTATTACCTGCTGTCGGAGTCACCTAGTGCAG”, 9630 fluorescence intensity (a.u.); that for “CGACGGGCGGGTGTGGGGATTCGCGGCCTTGAGGGTTCGTCGGAGTCACCTAGTGCAG”, 9660 fluorescence intensity (a.u.).

For “ACTTCCAAGTCTTCGACCGCGACACTCCTTACCCGCACGCCGGAGTCACCTAGTGCAG”, the binding signal is 8570 fluorescence intensity (a.u.). The result for “TTTGTGGGTGATGGTGGGTGGGAGTGGGATAGGGCGGCCCCGGAGTCACCTAGTGCAG” reads 17000 fluorescence intensity (a.u.).
